Consider 25 compounds from PubChem BioAssay.

SMILES strings stand for the structures. Calls of active or inactive are those of the source.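 Rule for the calls: active = compound raises GLP1 secretion from the human gut endocrine cells, with no numeric limit stated; inactive = the rest.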

The test is described as follows: glucagon-like peptide 1 release enhancers, primary assay, NCI-H716 cell line, NPC library (AID 1117341). Note: reference of the scale not given here. To be noted: NCI-H716 cells, at 10 µM, active compounds read high.
On to `CCCCCCCCCC(=O)O`, for which the GLP1 secretion stimulation is 1.6% (inactive).
With `O=C(CCN1CCC(c2ccccc2)C1)c1ccc2c(c1)OCCO2` (stereo not given) the figure was 1.4% (inactive); with `CNC(=O)c1cnn(-c2nc(N)c3ncn([C@@H]4O[C@H](CO)[C@@H](O)[C@H]4O)c3n2)c1`, 4.6% (inactive); with `O=C(O)Cc1cn(-c2ccccc2)nc1-c1ccc(Cl)cc1`, -0.7% (inactive).
With `CC1(S(=O)(=O)O)CC(=O)c2ccccc2C1=O` (stereo not given) the figure was 1.2% (inactive); with `OCCCc1ccccc1`, 4.3% (inactive).
With `NC(N)=NN=C(/C=C/c1ccc([N+](=O)[O-])o1)/C=C/c1ccc([N+](=O)[O-])o1` the figure was -3% (inactive).
For `O=C1c2ccccc2CCc2ccccc21`, the GLP1 secretion stimulation was -1.2% (inactive).
The figure for `Oc1ccccc1` is 0.5% (inactive); for `CCOC(=O)c1ccc(NC(=O)CN2CCCCC2)cc1` it is 0.9% (inactive); for `COc1ccccc1OC(=O)Oc1ccccc1OC` it is 1.6% (inactive).
With `CC1(C)CO[C@@H](CC(=O)O)CN1` the figure was -0.1% (inactive); with `CCCCN=C(N)N=C(N)N`, 2.1% (inactive); with `O=C(O)CCC(=O)C(=O)O`, -1.6% (inactive).
The figure for `Cc1ccc(CCn2c3c(c4cc(Cl)ccc42)CN(C)CC3)cn1` is 1.7% (inactive).
Take `C[C@@H](N)C(=O)O`: the GLP1 secretion stimulation was 5.9% (inactive).
With `CCc1nnc(NS(=O)(=O)c2ccc(N)cc2)s1` the figure was -0.1% (inactive).
With `NS(=O)(=O)c1cc(-c2nn[nH]n2)c(NCc2cccs2)cc1Cl` the figure was -0.2% (inactive); with `O=C(O)CNC(=O)CNC(=O)CNC(=O)CSC(=O)c1ccccc1`, 4.6% (inactive).
The figure for `CCCCCCCCCCCCCCCCCCN(C)C` is -0.1% (inactive).
As to `Oc1cccc(-c2c3nc(c(-c4cccc(O)c4)c4ccc([nH]4)c(-c4cccc(O)c4)c4nc(c(-c5cccc(O)c5)c5ccc2[nH]5)CC4)C=C3)c1`, the GLP1 secretion stimulation was 13.6% (inactive).
The figure for `C=CCNc1nc(NCC=C)nc(N2CCN(C(c3ccc(F)cc3)c3ccc(F)cc3)CC2)n1` is -3.9% (inactive); for `O=C(CCN1CCN(CCO)CC1)N1c2ccccc2Sc2ccc(C(F)(F)F)cc21` it is 2.4% (inactive).
The figure for `COc1ccc(OC(=O)N(CC(=O)O)Cc2ccc(OCCc3nc(-c4ccccc4)oc3C)cc2)cc1` is 51.7% (active); for `Oc1ccc(CCNCCCCCCNCCc2ccccc2)cc1O` it is 0.6% (inactive).
